Compound activity as filed in PubChem BioAssay.
Anthrax LF prot: inhibitors of Bacillus anthracis lethal factor protease | P15917 | multiplex microsphere protease cleavage assay, LF | inhibition, % at 10 µM | 360,000 tested, 0.12% active
BoNT A protease: BoNT A light chain protease inhibition. 360,000 tested, 0.17% active. inhibition, % at 10 µM. multiplex microsphere protease substrate cleavage, flow cytometry
Autofluor counter: compound fluorescence in toxin protease inhibitor counterscreen; compound autofluorescence counterscreen, microsphere flow cytometry; stronger effect = higher value; fluorescence intensity (concentration not given with the values); 360,000 tested, 3.1% active; AID 624483; in the data active = fluorescence intensity above about 16000; inconclusive = no clear call, values can overlap the other calls
BoNT F protease: BoNT F light chain protease inhibition. Multiplex microsphere protease cleavage assay, flow cytometry. inhibition, % at 10 µM. 360,000 tested, 0.22% active. AID 588497; in the data active = inhibition above about 35%, passing the limit was not always enough; inconclusive = no clear call, values can overlap the other calls
Large screens that a line does not name were inactive; ! = a repeat was not active. Shown are actives, neighbours in structure and some others; about 3.5% of the full set was active somewhere. Cut-off read from the data, not from the text of the source, unless noted: active = inhibition above about 30%; inconclusive = no clear call, values can overlap the other calls; inactive = below that.

CCCCOc1ccc(OCCNC(=O)c2ccco2)cc1	none
C[C@@H]1CN([C@@H](C)CO)C(=O)CCCn2nncc2CO[C@H]1CN(C)S(=O)(=O)c1ccc(Oc2ccccc2)nc1	none
COCCN1CCc2c(C)nc3c(-c4ccc(OC)c(OC)c4)cnn3c21	none
O=[N+]([O-])c1cc(/C=N/OCc2c(Cl)cccc2Cl)ccc1N1CCOCC1	Autofluor counter 22744
O=C(C1CC1)N1CCC(C(O)(c2ccccc2)c2ccccc2)CC1	BoNT A protease inconclusive, Autofluor counter 21864
COc1ccc(CNC(=O)COC(=O)c2[nH]c(C)c(C(C)=O)c2C)cc1OC	none
O=C(/C=C/c1ccc(Br)cc1)NC1CCCCCC1	Autofluor counter 21525
COc1ccc(N=C2C(=O)Nc3ccccc32)cc1	Autofluor counter 22766
CN(C)c1ccc(CNC(=O)C2(C)Cc3c(-c4cccc(C(N)=O)c4)ccnc3O2)cc1 (stereo not drawn)	none
CCc1ccc(CNCCNCC(C)O)cc1 (stereo not drawn)	Autofluor counter 21353
CC1(C)Cc2ccccc2-c2nnc(-c3ccccn3)n21	Autofluor counter 20079
CC(C)n1nnnc1SCC(=O)Nc1ccccc1F	none
COc1ccccc1NS(=O)(=O)c1cccc(C(=O)NCC(c2ccccc2OC)N2CCCC2)c1 (stereo not drawn)	Autofluor counter 20056
COc1cccc(-c2n[nH]c(=S)n2Cc2ccco2)c1OC	Autofluor counter 20736
COCCN(Cc1cn(C)nc1-c1ccc(Oc2ccccc2)cc1)C(C)C	BoNT F protease inconclusive
CCCCNC(=S)NNC(=O)c1sccc1C	Autofluor counter 16469
CCCCN(C(=O)c1cc2ccccc2o1)c1c(N)n(CCCC)c(=O)[nH]c1=O	none
CCCc1cc(=O)n2c(nc3ccccc32)[nH]1	none
O=C(Nc1ccc2c(c1)OCCO2)C(c1ccnc2ccccc12)N1CCN(C/C=C/c2ccccc2)CC1 (stereo not drawn)	none
c1ccc2c(Cn3nnc4ccccc43)cccc2c1	none
Cc1ccc(CCNC(=O)C2CCCN(C(=O)N(C)C)C2)cc1 (stereo not drawn)	Autofluor counter 25529
O=C(Nc1cccc(Cl)c1)C1C2C=CC3(O2)C1C(=O)N(CCCN1CCCCC1)C3C(=O)NC1CCCCC1 (stereo not drawn)	none
CCN1CCN(CCCNC(=O)CNC(=O)c2nn(-c3ccc(OC)cc3OC)c(=O)c3ccccc23)CC1	none
CCC(C(=O)NCCN1CCOCC1)n1nc(C)n2c(cc3sccc32)c1=O (stereo not drawn)	none
COc1ccc(OC)c(N=C2C(=O)Nc3ccccc32)c1	BoNT A protease inconclusive, Autofluor counter 21377
Cc1ccc(C2=N/C(=C/c3cccs3)C(=O)N2Nc2ccccc2)cc1	Anthrax LF prot 58, BoNT A protease 80, BoNT F protease 43
C[C@H](CO)N1C[C@H](C)[C@H](CN(C)C(=O)Nc2cccc(C(F)(F)F)c2)OCc2cnnn2CCCC1=O	none
C=CCNc1nc2cc(-c3cccc(Cl)c3)sc2c(=O)n1C	none
CCOc1cc(C(=O)Nc2cc(C)ccn2)cc(OCC)c1OCC	none
Cc1ccc(C2CC(=O)N3CN(Cc4ccco4)CSC3=C2C#N)cc1 (stereo not drawn)	Autofluor counter 20926
Cc1ccnc(NC(=O)CCCOc2cc(=O)n(C)c3ccccc23)c1	BoNT A protease inconclusive, Autofluor counter 21080!
CC(=O)OCc1c(C(F)(F)F)nn(C)c1Oc1cccc(C(F)(F)F)c1	Autofluor counter 16385
Cc1ccc(-c2nnn(Cc3nc(N)nc(N4CCOCC4)n3)n2)cc1	Autofluor counter 23278
Cc1ccc(CN2CC(C(=O)NCC(=O)Nc3c(C)cccc3C)CC2=O)cc1 (stereo not drawn)	Autofluor counter inconclusive
O=C(CCCC(=O)OCC(=O)c1ccc(F)cc1)Nc1cc(C(F)(F)F)ccc1Cl	BoNT A protease inconclusive, Autofluor counter 20642
Cc1ccc(S(=O)(=O)N(CC(=O)N2CCC(C)CC2)c2cccc(C)c2)cc1	Autofluor counter 20718
CCOC(=O)C(C)n1cnc2c(nnn2Cc2ccc(Cl)cc2)c1=O (stereo not drawn)	none
CC1=C(C)CC(C(=O)NCCc2ccccc2)C(C(=O)O)C1 (stereo not drawn)	Autofluor counter 23755
COc1ccccc1N1CCN(Cc2ccc(Br)cc2)CC1	none
CCN1CCC(NC(=O)c2cc(OC)c(OC)cc2OC)CC1	BoNT A protease inconclusive, Autofluor counter 21698
O=C(COc1ccc(Br)cc1)N(Cc1nnc(-c2ccccc2Cl)o1)C1CC1	none
CCCC(=O)Nc1ccc(C(=O)NNC(=O)c2cccs2)cc1	Autofluor counter 22535
COc1ccc(CNC(=O)[C@H](C)NC(=O)C2CCN(S(=O)(=O)c3ccc(F)cc3)CC2)cc1	none
Cc1cccc(NC(=O)NCC(F)(F)F)n1	BoNT A protease inconclusive, Autofluor counter 19660
